# Test results: the supplement of paper PMC8728848
# About 410 targets per protein were measured; listed, in parts, are those with the strongest signals and a random draw of the rest.
# B1: GS13971A-bth-447-22-447 (Bacteroides thetaiotaomicron) (protein)
# chain: EDVDNERSKGMFSASQSGFSTIEVYDLGPLNKIDLSIAKAGLEDTGGTVTFSVEQSLLDSLNNADGTSYQLLPPECYTIENATYSVSPGGDRRVTGGSLVYDPHKIYNLCGFDELKYVLPLRVSSTGTPMNSDRTATLYGFIVKEAIVRLASTGGDFVVEGGTTTSPMNLDTEISFENEWDLTTSFATKGADYVDNYNSANSTYYIPLPSDFYTLPDVTIAKGKTTGGSAISLLGETLPPGNYLLPVSLGGLSGQGDASINIDKETVANYFVIKQGGPINRDHWTVTANTEEKTGEVSAAYPHNGQTISLIDGEINTFWHSKWQGGEVAPPYEIILDMGKENSVSQLGLIARQNALTSMNLEIYAGDDGETWNLIGKYFFDGSIKTEQMVPVKACDARWIRIYIPTLGSGSSVGHLAEIYVYGTDK
# How the values were obtained:
# Experiment in all cases: glycan array binding signal (z-score within array); higher = stronger binding
# Conditions in all cases: glycan notation: IUPAC condensed, linker removed
# [1] = molecular target: Fuc(a1-2)Gal(b1-3)GalNAc(b1-4)[Neu5Ac(a2-3)]Gal(b1-4)Glc
# Outline: (§1)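 Glycan array data came from 3228 arrays in the Consortium for Functional Glycomics database, and only arrays with an available protein sequence were kept. Glycan names were put into IUPAC-condensed notation, and columns mapping to the same glycan were averaged. The binding signal is a within-array Z-score, averaged across arrays of one protein sequence run at different concentrations or buffers and across linkers. A negative Z-score can be read as non-binding.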
# [2] = molecular target: Fuc(a1-2)[Gal(a1-4)]Gal(b1-4)GlcNAc
# Outline: as §1
# [3] = molecular target: Fuc(a1-2)[GalNAc(a1-3)]Gal(b1-3)GalNAc(b1-3)Gal(a1-4)Gal(b1-4)Glc
# Outline: as §1
# [4] = molecular target: Fuc(a1-2)[GalNAc(a1-3)]Gal(b1-4)GlcNAc(b1-3)Gal(b1-4)GlcNAc
# Outline: as §1
# [5] = molecular target: Fuc(a1-3)[Gal(b1-4)]GlcNAc
# Outline: as §1
# [6] = molecular target: Fuc(a1-3)[Gal(b1-4)]GlcNAc(b1-6)GalNAc
# Outline: as §1
# Fuc(a1-4)GlcNAc = molecular target: Fuc(a1-4)GlcNAc
# Outline: as §1
# [7] = molecular target: Gal(a1-3)Gal(b1-3)GlcNAc(b1-2)Man(a1-3)[Gal(a1-3)Gal(b1-3)GlcNAc(b1-2)Man(a1-6)]Man(b1-4)GlcNAc(b1-4)GlcNAc
# Outline: as §1
# [8] = molecular target: Gal(a1-3)Gal(b1-3)[Fuc(a1-4)]GlcNAc(b1-2)Man(a1-3)[Gal(a1-3)Gal(b1-3)[Fuc(a1-4)]GlcNAc(b1-2)Man(a1-6)]Man(b1-4)GlcNAc(b1-4)GlcNAc
# Outline: as §1
# [9] = molecular target: Gal(a1-3)Gal(b1-4)GlcNAc(b1-2)Man(a1-3)[Gal(a1-3)Gal(b1-4)GlcNAc(b1-2)Man(a1-6)]Man(b1-4)GlcNAc(b1-4)GlcNAc
# Outline: as §1
# [10] = molecular target: Gal(a1-3)Gal(b1-4)GlcNAc(b1-3)GalNAc
# Outline: as §1
# [11] = molecular target: Gal(a1-3)[Gal(a1-4)]Gal(b1-4)GlcNAc
# Outline: as §1
# [12] = molecular target: Gal(a1-4)Gal(b1-3)GlcNAc(b1-2)Man(a1-3)[Gal(a1-4)Gal(b1-3)GlcNAc(b1-2)Man(a1-6)]Man(b1-4)GlcNAc(b1-4)GlcNAc
# Outline: as §1
# [13] = molecular target: Gal(b1-3)GlcNAc(b1-2)Man(a1-3)[GlcNAc(b1-4)][Gal(b1-3)GlcNAc(b1-2)Man(a1-6)]Man(b1-4)GlcNAc(b1-4)GlcNAc
# Outline: as §1
# [14] = molecular target: Gal(b1-3)GlcNAc(b1-3)GalNAc
# Outline: as §1
# [15] = molecular target: Gal(b1-3)[Fuc(a1-4)]GlcNAc(b1-3)Gal(b1-4)[Fuc(a1-3)]GlcNAc
# Outline: as §1
# [16] = molecular target: Gal(b1-4)GlcNAc(a1-6)Gal(b1-4)GlcNAc
# Outline: as §1
# [17] = molecular target: Gal(b1-4)GlcNAc(b1-3)Gal(b1-3)GalNAc
# Outline: as §1
# [18] = molecular target: Gal(b1-4)GlcNAc(b1-3)Gal(b1-3)GlcNAc
# Outline: as §1
# [19] = molecular target: Gal(b1-4)GlcNAc(b1-3)Gal(b1-4)GlcNAc
# Outline: as §1
# [20] = molecular target: Gal(b1-4)GlcNAc(b1-3)Gal(b1-4)GlcNAc(b1-2)[Gal(b1-4)GlcNAc(b1-3)Gal(b1-4)GlcNAc(b1-6)]Man(a1-6)[Gal(b1-4)GlcNAc(b1-3)Gal(b1-4)GlcNAc(b1-2)Man(a1-3)]Man(b1-4)GlcNAc(b1-4)[Fuc(a1-6)]GlcNAc
# Outline: as §1
# [21] = molecular target: Gal(b1-4)GlcNAc(b1-3)Gal(b1-4)GlcNAc(b1-3)Gal(b1-4)GlcNAc(b1-2)[Gal(b1-4)GlcNAc(b1-3)Gal(b1-4)GlcNAc(b1-3)Gal(b1-4)GlcNAc(b1-6)]Man(a1-6)[Gal(b1-4)GlcNAc(b1-3)Gal(b1-4)GlcNAc(b1-3)Gal(b1-4)GlcNAc(b1-2)Man(a1-3)]Man(b1-4)GlcNAc(b1-4)[Fuc(a1-6)]GlcNAc
# Outline: as §1
# [22] = molecular target: Gal(b1-4)GlcNAc(b1-3)Gal(b1-4)GlcNAc(b1-3)Gal(b1-4)GlcNAc(b1-3)Gal(b1-4)GlcNAc(b1-2)Man(a1-3)[Gal(b1-4)GlcNAc(b1-3)Gal(b1-4)GlcNAc(b1-3)Gal(b1-4)GlcNAc(b1-3)Gal(b1-4)GlcNAc(b1-2)Man(a1-6)]Man(b1-4)GlcNAc(b1-4)[Fuc(a1-6)]GlcNAc
# Outline: as §1
# [23] = molecular target: Gal(b1-4)GlcNAc(b1-3)Gal(b1-4)GlcNAc(b1-3)Gal(b1-4)GlcNAc(b1-3)Gal(b1-4)GlcNAc(b1-2)[Gal(b1-4)GlcNAc(b1-3)Gal(b1-4)GlcNAc(b1-3)Gal(b1-4)GlcNAc(b1-3)Gal(b1-4)GlcNAc(b1-6)]Man(a1-6)[Gal(b1-4)GlcNAc(b1-3)Gal(b1-4)GlcNAc(b1-3)Gal(b1-4)GlcNAc(b1-3)Gal(b1-4)GlcNAc(b1-2)Man(a1-3)]Man(b1-4)GlcNAc(b1-4)[Fuc(a1-6)]GlcNAc
# Outline: as §1
# [24] = molecular target: Gal(b1-4)GlcNAc(b1-3)Gal(b1-4)GlcNAc(b1-3)Gal(b1-4)GlcNAc(b1-3)Gal(b1-4)GlcNAc(b1-3)Gal(b1-4)GlcNAc(b1-2)Man(a1-3)[Gal(b1-4)GlcNAc(b1-3)Gal(b1-4)GlcNAc(b1-3)Gal(b1-4)GlcNAc(b1-3)Gal(b1-4)GlcNAc(b1-3)Gal(b1-4)GlcNAc(b1-2)Man(a1-6)]Man(b1-4)GlcNAc(b1-4)[Fuc(a1-6)]GlcNAc
# Outline: as §1
binder,measurement,setting,value
B1,glycan array binding signal (z-score),[1],-0.611
same,glycan array binding signal (z-score),[2],1.4
same,glycan array binding signal (z-score),[3],-0.418
same,glycan array binding signal (z-score),[4],-0.622
same,glycan array binding signal (z-score),[5],0.548
same,glycan array binding signal (z-score),[6],0.414
same,glycan array binding signal (z-score),Fuc(a1-4)GlcNAc,12.2
same,glycan array binding signal (z-score),[7],-0.916
same,glycan array binding signal (z-score),[8],0.437
same,glycan array binding signal (z-score),[9],0.313
same,glycan array binding signal (z-score),[10],0.741
same,glycan array binding signal (z-score),[11],3.1
same,glycan array binding signal (z-score),[12],0.513
same,glycan array binding signal (z-score),[13],0.373
same,glycan array binding signal (z-score),[14],0.748
same,glycan array binding signal (z-score),[15],1.09
same,glycan array binding signal (z-score),[16],0.525
same,glycan array binding signal (z-score),[17],-0.104
same,glycan array binding signal (z-score),[18],0.498
same,glycan array binding signal (z-score),[19],-1.12
same,glycan array binding signal (z-score),[20],2.62
same,glycan array binding signal (z-score),[21],0.617
same,glycan array binding signal (z-score),[22],2.21
same,glycan array binding signal (z-score),[23],2.31
same,glycan array binding signal (z-score),[24],2.91
